This is part of a sample that, as a whole, favours compounds with a hit. Of some 83,000 tested, about 20% had one in any assay.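 How to read the values: 0–100, growth inhibition (40 = 60% inhibited); 0, no net growth; -100 to 0, cell death (-40 = 40% of starting cells died; -100 = all dead).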 Unmarked numbers belong to inactive results. Active and inactive are the calls of the source.

The test system of this assay is PC-3 prostate. Description: NCI-60 one-dose screen, 48 h (100 = growth as untreated, 0 = no growth, -100 = all killed). The conditions noted are these: 10 µM unless noted. The method, then: Growth inhibition of the PC-3 human tumor cell line is measured as a screen for anti-cancer activity. Cells are grown in 96 well plates and exposed to the test compound for 48 hours. Compounds are tested at a single concentration, which is 10^-5 M for most compounds. The reported endpoint is percent growth (GI% or GIPRCNT), where numbers from 0 - 100% represent growth inhibition, and numbers from -100% - 0 represent cell death. For example, a value of 40 represents 60% growth inhibition. A value of 0 means no net growth occurred over the course of the experiment. A value of -40 indicates 40% of cells at the beginning of the experiment died by the end of the experiment. A value of -100 means all cells are dead at the end of the experiment.
NCI-60 Human Tumor Cell Lines Screen was performed using the standard one-dose NCI protocol, which is described in more detail at https://dtp.cancer.gov/discovery_development/nci-60/default.htm.
Compounds with GIPRCNT values below 10 were considered active. Activity score was based on GIPRCNT using the following formula: […]
Score is 0 for GIPRCNT values of 100 or above, 50 for GIPRCNT values of 0, and 100 for GIPRCNT values of -100.
As to `O=C1c2ccccc2C(=O)c2c1c(C(=O)NCc1ccccc1)c1ccccn21`, the growth was 95.4%. Regarding `O=[N+]([O-])c1cc(NS(=O)(=O)c2ccccc2)ccc1NS(=O)(=O)c1ccccc1`, the growth was 80.7%. As for `O=C(/C=C/C12c3ccccc3C(c3ccccc31)C1C(=O)NC(=O)C12)c1ccc(Br)cc1` (stereo not given), the growth was 29.8%.

Consider `N[C@H]1CCC[C@@H]1NCCCCN1C(=O)c2cccc3cc([N+](=O)[O-])cc(c23)C1=O`, for which the growth is 40.7%. Regarding `CCCCCCCC/C=C\CCCCCCCCOc1ccc(CC(=O)NCC[N+]2(C)CCOCC2)cc1`, the growth was 12.5%.

On to `CC/C(Cc1ccccc1)=C(\c1ccc(OCCCN(C)C)cc1)c1ccc(OC(=O)NCc2ccccc2)cc1`, for which the growth is 64.5%. `Cc1c2cccnc2c(C)c2c1c1cc(CO)ccc1n2C`: the growth was 31%. The result for `CCN(CC)c1ccc(/C=N/NC(=O)Cc2ccc(Nc3ccnc(C(F)(F)F)c3)cc2)c(O)c1` reads 53.3%; that for `Cc1ccc(S(=O)(=O)OCCCOS(=O)(=O)c2ccc(C)cc2)cc1`, 89.3%. The result for `O=S1(=O)C=C(c2ccccc2)C(c2ccccc2)=C1` reads 39.6%; that for `O=S(=O)(Nc1cc(Sc2cccc3cccnc23)c(O)c2ccccc12)c1ccccc1`, 20.9%. As to `COc1ccc(C2=CC(c3cc(OC)c(OC)c(OC)c3)n3ncnc3N2)cc1` (stereo not given), the growth was 21.7%. Consider `C/C(=N\O)c1ccc(NC(=O)CSc2nnc(-c3cc(-c4ccc(S(N)(=O)=O)cc4)nc4ccccc34)n2-c2ccccc2)cc1`, for which the growth is 63.6%. In the case of `Cc1ccc(S(=O)(=O)N2CCC(=O)c3ccccc32)cc1`, the growth was 74.8%. As to `CCCCCCCCCCCCCOC(=O)c1c(C)[nH]c(/C=C2\N=C(c3ccc[nH]3)C=C2OC)c1C`, the growth is 27.6%. `Cc1ccc(-c2csc(N(C(=O)N3CCN(c4cc5c(cc4F)c(=O)c(C(=O)O)cn5C4CC4)CC3)c3ccccc3)n2)cc1`: the growth is 11.8%. With `CS(=O)(=O)c1nnc(-c2ccccc2)s1`, the growth was 96.4%. The result for `CN1CCN(C(=S)SCCCCOc2cc(=O)oc3ccccc23)CC1` reads 72.7%; that for `CCNc1ccc(-c2nc3ccccc3n3cccc23)cc1`, 68.9%; that for `S=C(c1ccc2c(c1)OCO2)N1CCN(c2cccc(Cl)c2)CC1`, 15.9%. The result for `C#CCOc1cccc(-c2ncnc3cc(NC(=O)C=C)ccc23)c1` reads 37.2%. `CC1CCN(C(=S)SCC(=O)NC(=O)c2ccccc2)CC1`: the growth was 102%. In the case of `CC1(C)NCCC[C@]2(C)[C@H]3CC[C@H]4[C@H]5[C@H](C(=O)/C=C/c6cccnc6)CCC[C@]5(CO)CC[C@@]4(C)[C@]3(C)CC[C@@H]12`, the growth was 59.4%.

Take `Nc1[nH]n2cc(-c3ccc(F)cc3)nc2c1N=Nc1ccc(S(N)(=O)=O)cc1`: the growth was 80.6%. The result for `FC(F)(F)c1ccc(Cn2cc(CSc3nc4ccccc4s3)nn2)cc1` reads 95.7%; that for `Cc1ccc2c(-n3nc(C#N)c(C#N)c3N)cc(=O)[nH]c2c1`, 71.1%. As to `O=C(N/N=C\c1cccc([N+](=O)[O-])c1)N/N=C/c1cccc([N+](=O)[O-])c1`, the growth is 91.5%. With `CCN1CCN(C(=O)[C@]23CC[C@@H](C)[C@H](C)[C@@H]2C2=CC[C@@H]4[C@@]5(C)C/C(=C/c6cccnc6)C(=O)C(C)(C)[C@@H]5CC[C@@]4(C)[C@]2(C)CC3)CC1`, the growth is 16.7%. For `COc1ccc(/C=C/c2ccc3ccccc3n2)c(OC)c1`, the growth is 66.1%. Turning to `C=C1C(=O)O[C@H]2[C@H]1CC/C(COC(=O)/C=C\C(=O)NCc1ccc(Cn3c(=O)sn(CCCCC)c3=O)cc1)=C\CC[C@@]1(C)O[C@@H]21`, the growth is 81.9%. With `CCN1CCN(CC(=O)Nc2nc3ccc(NCc4ccc(F)cc4)cc3s2)CC1`, the growth was 78.9%. With `COc1ccc2c(c1)/C(=N/c1n[nH]c(=S)s1)C(=O)N2`, the growth is 91.2%.

`COc1cc2c(cc1OCCCCN1CCN(C(=S)SCCC(C#N)(c3ccccc3)c3ccccc3)CC1)N=C[C@@H]1CCCN1C2=O`: the growth is -16.1% (active).

For the molecule `COc1ccc(/C=C/C(=O)c2ccc(NC(=O)CSc3nc4c([nH]3)c(=O)n(C)c(=O)n4C)cc2)cc1OC`, the growth was 94.6%.

On to `Cc1ccc2nc(-c3ccc(C(=O)NNC(=S)Nc4ccccc4)cc3)[nH]c2c1`, for which the growth is 85%. For `O=C(c1c[nH]c2ccccc12)c1n[nH]c(=S)n1-c1cccc(Br)c1`, the growth was 87.8%.

Turning to `CCOC(=O)C1=C(C)C(Cl)=N/C1=C\c1[nH]c(Cl)c(C)c1C(=O)OCC`, the growth is 76.3%. Take `S=c1nc2oc(-c3ccccc3)c(-c3ccccc3)c2c(/N=C\c2ccco2)[nH]1`: the growth was 85.8%. Turning to `O=C(Nc1ncc(Cc2cc(C(F)(F)F)ccc2Cl)s1)c1cccs1`, the growth is 50.1%. The result for `O=C(N=Nc1c(O)[nH]c2ccccc12)Nc1ccc(F)cc1` reads 85.9%.

The record behind these values is PubChem BioAssay (NCI).
